Laboratory results taken from PubChem BioAssay (Tox21).
Where “and” joins values, the source holds several entries; their conditions need not be identical. Equal values may be shown once. Records with an inconclusive call do not appear. Some compounds were tested as several samples or in several runs, with calls that do not always agree. Calls of active or inactive are those of the source. Unless noted, calls follow the shape of the dose curve; as a rule, active = well fitted curve in the direction sought with a large enough effect in the repeat runs; inconclusive = weak or mixed curves; inactive = no such curve, though single readings can be large; an effect the other way counts as inactive or inconclusive.

Assays:
[1] = molecular target: Thyrotropin receptor (Homo sapiens) (UniProt P16473); assay: qHTS assay to identify small molecule agonists of the thyroid stimulating hormone receptor (TSHR) signaling pathway (AID 1224843; calls by dose curve; also: nearly all actives have a fitted effect of over 45% in size; also: potency is read from the fitted curve at half-maximal effect)
Thyrotropin receptor (Homo sapiens), sequence (P16473 whole entry, looked up): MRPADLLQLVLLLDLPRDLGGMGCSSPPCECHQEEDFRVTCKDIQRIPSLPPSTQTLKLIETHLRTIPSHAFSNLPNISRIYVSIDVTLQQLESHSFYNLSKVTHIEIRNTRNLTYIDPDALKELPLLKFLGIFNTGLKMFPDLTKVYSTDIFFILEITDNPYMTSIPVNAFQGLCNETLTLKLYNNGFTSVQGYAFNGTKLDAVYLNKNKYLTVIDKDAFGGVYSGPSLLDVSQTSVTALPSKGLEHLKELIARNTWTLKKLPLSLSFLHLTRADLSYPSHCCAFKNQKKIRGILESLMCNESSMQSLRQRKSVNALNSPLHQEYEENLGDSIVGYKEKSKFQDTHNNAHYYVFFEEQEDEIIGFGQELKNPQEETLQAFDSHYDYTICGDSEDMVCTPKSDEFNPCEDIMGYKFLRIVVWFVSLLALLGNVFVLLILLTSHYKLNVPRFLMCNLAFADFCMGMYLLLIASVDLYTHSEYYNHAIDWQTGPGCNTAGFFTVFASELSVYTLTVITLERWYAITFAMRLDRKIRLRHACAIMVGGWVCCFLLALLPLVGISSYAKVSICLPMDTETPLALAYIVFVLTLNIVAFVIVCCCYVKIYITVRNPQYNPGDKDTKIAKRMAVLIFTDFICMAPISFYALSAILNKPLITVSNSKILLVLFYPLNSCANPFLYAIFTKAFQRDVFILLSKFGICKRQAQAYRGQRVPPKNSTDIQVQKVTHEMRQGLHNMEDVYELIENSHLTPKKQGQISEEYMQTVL
Outline: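 Agonist-mode screen: TSHR HEK293 cells received test chemicals for half an hour at room temperature, then HTRF cAMP detection reagents for one hour prior to fluorescence measurement. Each chemical ran as a 15-concentration series, triplicated.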

[2] = qHTS assay to identify small molecule agonists of the hypoxia (HIF-1) signaling pathway - cell viability counter screen (AID 1224844; calls by dose curve; also: nearly all actives have a fitted effect of over 50% in size)
Outline: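 Same wells as the HIF-1 reporter screen; ME-180 cells carrying HRE-bla, 17 hr treatment at 37C; CellTiter-Glo luminescence read after 30 min at room temperature.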

[3] = qHTS assay to identify small molecule agonists of the hypoxia (HIF-1) signaling pathway (AID 1224846; active = well fitted activation curve with a large enough effect in the signal ratio in the repeat runs, not every such curve was filed as active; the % refers to the signal ratio)
Outline: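 In ME-180 cells bearing an HRE-bla construct, 17 h treatment with DMSO-dissolved compounds at 37C was followed by CCF4-AM loading to quantify reporter induction.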

[4] = qHTS assay to identify small molecule agonists of H2AX - cell viability counter screen (AID 1224847; calls by dose curve;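 also: wild-type CHO-K1 cells; top concentration of the series differs between compounds; nearly all actives have a fitted effect of over 30% in size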)
Outline: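 CHO-K1 cells plated overnight at 37C, then exposed 3 h at 37C to compounds at 15 concentrations (0.76% DMSO final). Viability by CellTiter-Glo luminescence after 30 min at room temperature.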

[5] = qHTS RealTime-Glo MT Cell Viability Assay in HepG2 cells - 24 hour (AID 1224867); also: nearly all actives have a fitted effect of over 50% in size
Outline: (§1)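 HepG2 cells were seeded at 600 cells/well together with NanoLuc luciferase and a cell-permeant prosubstrate, preincubated 5 h at 37 C/5% CO2, then pin-dosed with compounds in DMSO. Nonlytic luminescence from viable cells was read at each time point.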

[6] = qHTS RealTime-Glo MT Cell Viability Assay in HEK293 cells - 32 hour (AID 1224868); also: nearly all actives have a fitted effect of over 50% in size; also: potency is read from the fitted curve at half-maximal effect
Outline: (§2)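 HEK293 cells were seeded at 600 cells/well together with NanoLuc luciferase and cell-permeant prosubstrate, preincubated 5 h at 37 C/5% CO2, then given compound in DMSO by pintool. Luminescence from viable-cell prosubstrate reduction was read repeatedly over 40 h.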

[7] = A CellTox Green Cytotoxicity Assay to monitor cytotoxicity in HEK293 cells - 0 hour (AID 1224869); also: nearly all actives have a fitted effect of over 50% in size
Outline: (§3)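 Homogeneous no-lysis format: HEK293 cell suspension mixed with CellTox Green reagent, seeded, incubated 5 h at 37 C/5% CO2, then dosed by pintool with compound in DMSO.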

[8] = qHTS RealTime-Glo MT Cell Viability Assay in HepG2 cells - 40 hour (AID 1224870); also: nearly all actives have a fitted effect of over 50% in size
Outline: (§4)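 HepG2 cells (600/well) mixed with RealTime-Glo MT reagent, settled 5 h at 37 C/5% CO2 before compound addition. Nonlytic NanoLuc luminescence from viable-cell prosubstrate reduction read repeatedly during 40 h treatment at 37 C.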

[9] = A CellTox Green Cytotoxicity Assay to monitor cytotoxicity in HEK293 cells - 40 hour (AID 1224871); also: nearly all actives have a fitted effect of over 45% in size
Outline: as §3

[10] = qHTS RealTime-Glo MT Cell Viability Assay in HEK293 cells - 16 hour (AID 1224872); also: nearly all actives have a fitted effect of over 50% in size; also: potency is read from the fitted curve at half-maximal effect
Outline: as §2

[11] = qHTS RealTime-Glo MT Cell Viability Assay in HepG2 cells - 8 hour (AID 1224873); also: nearly all actives have a fitted effect of over 55% in size
Outline: as §4

[12] = qHTS RealTime-Glo MT Cell Viability Assay in HEK293 cells - 40 hour (AID 1224874); conditions: RealTime-Glo luminescence; max response: stronger effect = lower value; also: nearly all actives have a fitted effect of over 50% in size; also: potency is read from the fitted curve at half-maximal effect
Outline: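 Measured as luminescence from the same continuously cultured HEK293 wells at successive time points (0, 8, 16, 24, 32, 40 h) after compound addition. Reagent present from seeding; dosing at 5 h; incubation 37 C.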

[13] = A CellTox Green Cytotoxicity Assay to monitor cytotoxicity in HEK293 cells - 24 hour (AID 1224875); also: nearly all actives have a fitted effect of over 45% in size
Outline: as §3

[14] = A CellTox Green Cytotoxicity Assay to monitor cytotoxicity in HepG2 cells - 16 hour (AID 1224876); also: nearly all actives have a fitted effect of over 45% in size
Outline: (§5)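 Fluorescent DNA-binding dye, 600 HepG2 cells/well, 5 h preincubation then compound in DMSO; same plates read at 0–40 h, 37 C.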

[15] = qHTS RealTime-Glo MT Cell Viability Assay in HepG2 cells - 32 hour (AID 1224877); also: nearly all actives have a fitted effect of over 55% in size
Outline: as §1

[16] = A CellTox Green Cytotoxicity Assay to monitor cytotoxicity in HepG2 cells - 24 hour (AID 1224878); also: nearly all actives have a fitted effect of over 45% in size
Outline: as §5

[17] = A CellTox Green Cytotoxicity Assay to monitor cytotoxicity in HepG2 cells - 40 hour (AID 1224879); also: nearly all actives have a fitted effect of over 40% in size
Outline: as §5

[18] = qHTS assay to identify small molecule antagonists of the estrogen related receptor (ERR) signaling pathway from Tox21 library (AID 1224848); also: nearly all actives have a fitted effect of over 50% in size
Outline: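 Quantitative high-throughput format: ERR reporter cells (2,000/well) pre-incubated 6 h, treated 18 h at 37 C with compounds in DMSO alongside positive and negative controls, then read by ONE-Glo luminescence.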

[19] = qHTS assay to identify small molecule agonists of the estrogen related receptor (ERR) signaling pathway from Tox21 library (AID 1224849; calls by dose curve; also: nearly all actives have a fitted effect of over 15% in size); conditions: ERR reporter cell line, ONE-Glo luciferase, 18 h
Outline: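 Reporter cells (ERR, NTP source) treated with Tox21 10K compounds 18 h, 37 C. Readout: ONE-Glo luminescence, 30 min RT.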
% is scaled to controls: 0 for no effect and ±100 for the full control effect.

CC(=O)C(=O)O
inactive: Potency [1] | Potency [2] | outcome [3] | Potency [4] | Potency [5] | Potency [6] | Potency [7] | Potency [8] | Potency [9] | Potency [10] | Potency [11] | max response [12] -1.91% and -9.51% and -2.01% | Potency [13] | Potency [14] | Potency [15] | Potency [16] | Potency [17]

CC(C)NCC(O)c1ccc(O)c(O)c1 (configuration not stated)
48.4 µM (active) and inactive: Potency [10]
43.1 µM (active) and inactive: Potency [6]
active: Potency [1] 7.6 nM and 4.9 nM and 11.9 nM | Potency [12] 38.4 µM
inactive: Potency [2] | Potency [4] | Potency [18] | activity change, positive = activation ([19]; at 42.5 µM (top of the series)) 7.23% | activity change, positive = activation ([19]; at 92.4 µM (top of the series)) 4.56% and 1.6% | Potency [5] | Potency [7] | Potency [8] | Potency [9] | Potency [11] | max response [12] 1.41% | Potency [13] | Potency [14] | Potency [15] | Potency [16] | Potency [17]

CN1[C@@H]2CC(OC(=O)[C@H](CO)c3ccccc3)C[C@H]1[C@@H]1O[C@@H]12 (some centres not stated)
inactive: Potency [1] | Potency [2] | Potency [4] | Potency [5] | Potency [6] | Potency [7] | Potency [8] | Potency [9] | Potency [10] | Potency [11] | max response [12] 0.652% [middle of 4 runs] | Potency [13] | Potency [14] | Potency [15] | Potency [16] | Potency [17]

O=C1NS(=O)(=O)c2ccccc21
inactive: Potency [1] | Potency [2] | outcome [3] | Potency [4] | Potency [5] | Potency [6] | Potency [7] | Potency [8] | Potency [9] | Potency [10] | Potency [11] | max response [12] 5.75% [middle of 5 runs] | Potency [13] | Potency [14] | Potency [15] | Potency [16] | Potency [17]

O=C1O[C@H]([C@@H](O)CO)C(O)=C1O
inactive: Potency [1] | Potency [2] | outcome [3] | Potency [4] | Potency [5] | Potency [6] | Potency [7] | Potency [8] | Potency [9] | Potency [10] | Potency [11] | max response [12] 5.34% [middle of 5 runs] | Potency [13] | Potency [14] | Potency [15] | Potency [16] | Potency [17]
